Test results published in PubChem BioAssay (NCI).
The panel holds about 79,000 compounds, 15% with a hit somewhere; the sample as a whole holds those more often. The source made the active and inactive calls. Cut-off read from the data, not from the text of the source: active = growth inhibition above about 70%; inactive = the rest.

Key:
[1] = NCI Yeast Anticancer Drug Screen. Data for the rad52 strain (AID 147);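 note: 0% = growth of vehicle-treated control cultures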; details: S. cerevisiae rad52 mutant growth inhibition, stronger effect = higher value
Method in brief: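 Yeast strain carrying a DNA damage repair alteration was exposed to test compounds. Growth inhibition was measured relative to vehicle-treated controls.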

[2] = NCI Yeast Anticancer Drug Screen. Data for the wt1 strain (AID 149);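 note: 0% = growth of vehicle-treated wt1 cultures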; details: S. cerevisiae wt1 strain (SPY 50644) growth inhibition, stronger effect = higher value
Method in brief: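 Vehicle-normalised growth inhibition; strain wt1; compound exposure.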

[3] = NCI Yeast Anticancer Drug Screen. Data for the rad50 strain (AID 155);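 note: 0% = growth of vehicle-only cultures of the same strain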; details: S. cerevisiae rad50 strain growth inhibition, stronger effect = higher value
Method in brief: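 A DNA repair-deficient yeast mutant serves as the test organism; compound-induced growth inhibition is calculated against vehicle-treated cells.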

[4] = NCI Yeast Anticancer Drug Screen. Data for the sgs1 mgt1 strain (AID 161);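 note: 0% = growth of cultures given vehicle only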; details: S. cerevisiae sgs1 mgt1 strain, stronger effect = higher value
Method in brief: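 Percent growth inhibition was derived by comparing compound-exposed mutant yeast with vehicle-exposed cultures. The strain carries alterations in DNA damage repair.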

[5] = NCI Yeast Anticancer Drug Screen. Data for the CLN2oe strain (AID 163);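 note: 0% = growth of vehicle-only control cultures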; details: S. cerevisiae CLN2oe strain, stronger effect = higher value
Method in brief: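 Yeast cells carrying a defined cell-cycle control alteration were exposed to test compounds. Growth inhibition was scored against vehicle-treated control cultures.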

[6] = NCI Yeast Anticancer Drug Screen. Data for the cln2 rad14 strain (AID 165);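 note: 0% = growth equal to vehicle treated cultures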; details: S. cerevisiae cln2 rad14 strain, stronger effect = higher value
Method in brief: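 Yeast carrying cln2 and rad14 alterations (cell cycle control and DNA damage repair) were exposed to compounds. Growth inhibition was measured against vehicle-treated controls.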

[7] = NCI Yeast Anticancer Drug Screen. Data for the bub3 strain (AID 167); details: S. cerevisiae bub3 mutant strain, stronger effect = higher value
Method in brief: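 Inhibition values come from growth of compound-treated mutant yeast normalised to vehicle-treated controls.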

[8] = NCI Yeast Anticancer Drug Screen. Data for the wt2 strain (AID 169);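 note: 0% = growth of vehicle-treated yeast cultures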; details: S. cerevisiae wt2 strain growth inhibition, stronger effect = higher value
Method in brief: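 Yeast cells were exposed to test compounds, and growth inhibition was measured relative to vehicle-treated controls.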

[9] = NCI Yeast Anticancer Drug Screen. Data for the mlh1 strain (AID 171);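 note: 0% = growth of vehicle-treated control cultures of the same strain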; details: S. cerevisiae mlh1 strain growth inhibition, stronger effect = higher value
Method in brief: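 Yeast carrying a defined genetic alteration in DNA damage repair or cell cycle control were exposed to test compounds. Growth inhibition was measured relative to vehicle-treated controls.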

[10] = NCI Yeast Anticancer Drug Screen. Data for the sgs1 strain (AID 173);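 note: 0% = growth of vehicle-only control cultures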; details: S. cerevisiae sgs1 mutant, stronger effect = higher value
Method in brief: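 Yeast mutant strains carrying defined defects in DNA damage repair or cell cycle control were exposed to test compounds. Growth inhibition was scored against vehicle-treated controls.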

[11] = NCI Yeast Anticancer Drug Screen. Data for the mlh1 rad18 strain (AID 175); details: S. cerevisiae mlh1 rad18 strain growth inhibition, stronger effect = higher value
Method in brief: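 Growth inhibition of the yeast strain was measured after compound exposure and expressed relative to vehicle-treated controls. The strain carries defined defects in DNA damage repair.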

[12] = NCI Yeast Anticancer Drug Screen. Data for the rad18 strain (AID 177); details: S. cerevisiae rad18 mutant growth inhibition, stronger effect = higher value
Method in brief: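 Yeast carrying a defined DNA damage repair alteration were exposed to compounds. Growth inhibition was expressed relative to vehicle-treated controls.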

[13] = NCI Yeast Anticancer Drug Screen. Data for the mec2-1 strain (AID 157); details: S. cerevisiae mec2-1 strain, stronger effect = higher value
Method in brief: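 mec2-1 yeast strain, carrying an alteration in DNA damage repair or cell cycle control, was exposed to compounds; growth inhibition was measured relative to vehicle-treated controls.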

[14] = NCI Yeast Anticancer Drug Screen. Data for the rad14 strain (AID 159);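 note: 0% = growth of vehicle-treated control cultures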; details: S. cerevisiae rad14 strain growth inhibition, stronger effect = higher value
Method in brief: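 Vehicle-treated cultures served as the baseline for growth inhibition of a DNA repair-mutant yeast strain exposed to each compound.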

[15] = at 5.0 µM (retest, dose inferred, filed as 0.5)
[16] = at 50.0 µM (retest, dose inferred, filed as 5.0)

Measured: growth inhibition

Cc1nc2c(ncn2CCO)c(=O)[nH]1
inactive: [1]; at 1.2 µM -3% | [1]; at 3.7 µM -8% | [1]; at 11.0 µM -7% | [1]; at 33.0 µM -12% | [1]; at 100.0 µM -14% | [2]; at 1.2 µM -36% | [2]; at 3.7 µM -22% | [2]; at 11.0 µM -38% | [2]; at 33.0 µM -42% | [2]; at 100.0 µM -41% | [3]; at 1.2 µM -29% | [3]; at 3.7 µM -34% | [3]; [15] 29% | [3]; at 11.0 µM -32% | [3]; at 33.0 µM -33% | [3]; [16] 39% | [3]; at 50.0 µM 7.95% | [3]; at 100.0 µM -24% | [4]; [15] 29% | [4]; at 50.0 µM 2.1% | [5]; at 1.2 µM 0% | [5]; at 3.7 µM -7% | [5]; at 11.0 µM -2% | [5]; at 33.0 µM -6% | [5]; at 100.0 µM -4% | [6]; [15] 8% | [6]; [16] 34% | [6]; at 50.0 µM 8.25% | [7]; at 1.2 µM -10% | [7]; at 3.7 µM -7% | [7]; [15] 21% | [7]; at 11.0 µM -17% | [7]; at 33.0 µM -13% | [7]; at 50.0 µM 0.5% | [7]; at 100.0 µM -28% | [8]; at 1.2 µM -15% | [8]; at 3.7 µM -30% | [8]; at 11.0 µM -31% | [8]; at 33.0 µM -37% | [8]; at 100.0 µM -38% | [9]; at 1.2 µM -16% | [9]; at 3.7 µM -11% | [9]; at 11.0 µM -14% | [9]; at 33.0 µM -18% | [9]; at 100.0 µM -5% | [10]; at 1.2 µM 2% | [10]; at 3.7 µM 8% | [10]; at 11.0 µM 9% | [10]; at 33.0 µM 5% | [10]; at 100.0 µM -2% | [11]; [15] 45% | [11]; at 50.0 µM -40.7% | [12]; at 1.2 µM -38% | [12]; at 3.7 µM -32% | [12]; at 11.0 µM -9% | [12]; at 33.0 µM -35% | [12]; at 100.0 µM -36%
active: [7]; [16] 76% | [11]; [16] 91%

N#CSC1CCCCNC1=O (configuration not stated)
inactive: [1]; at 1.2 µM 2% | [1]; at 3.7 µM 10% | [1]; at 11.0 µM 32% | [2]; at 1.2 µM -3% | [2]; at 3.7 µM -3% | [2]; at 11.0 µM 9% | [2]; at 33.0 µM 46% | [3]; at 1.2 µM 0% | [3]; at 3.7 µM 3% | [3]; [15] -150% | [3]; at 11.0 µM 36% | [3]; [16] 26% | [3]; at 50.0 µM 54.2% | [13]; at 1.2 µM 4% | [13]; at 3.7 µM 3% | [13]; [15] -47% | [13]; at 11.0 µM 25% | [13]; at 33.0 µM 51% | [13]; [16] 3% | [14]; at 1.2 µM 2% | [14]; at 3.7 µM -4% | [14]; at 11.0 µM 10% | [14]; at 33.0 µM 59% | [4]; [15] -59% | [4]; [16] 35% | [4]; at 50.0 µM 50% | [5]; at 1.2 µM -4% | [5]; at 3.7 µM -4% | [5]; at 11.0 µM 21% | [5]; at 33.0 µM 44% | [6]; [15] -58% | [6]; [16] -13% | [6]; at 50.0 µM 52.5% | [7]; at 1.2 µM -4% | [7]; at 3.7 µM 4% | [7]; [15] -66% | [7]; at 11.0 µM 36% | [7]; at 33.0 µM 60% | [7]; [16] 2% | [8]; at 1.2 µM 0% | [8]; at 3.7 µM -1% | [8]; at 11.0 µM 10% | [8]; at 33.0 µM 49% | [9]; at 1.2 µM 7% | [9]; at 3.7 µM -4% | [9]; at 11.0 µM 26% | [9]; at 33.0 µM 56% | [10]; at 1.2 µM 1% | [10]; at 3.7 µM 5% | [10]; at 11.0 µM 57% | [11]; [15] -126% | [11]; [16] 58% | [12]; at 1.2 µM 12% | [12]; at 3.7 µM 33%
active: [1]; at 33.0 µM 83% | [1]; at 100.0 µM 98% | [2]; at 100.0 µM 93% | [3]; at 33.0 µM 86% | [3]; at 100.0 µM 98% | [13]; at 50.0 µM 78.3% | [13]; at 100.0 µM 94% | [14]; at 100.0 µM 99% | [5]; at 100.0 µM 96% | [7]; at 50.0 µM 79.7% | [7]; at 100.0 µM 97% | [8]; at 100.0 µM 98% | [9]; at 100.0 µM 98% | [10]; at 33.0 µM 89% | [10]; at 100.0 µM 99% | [11]; at 50.0 µM 95.9% | [12]; at 11.0 µM 82% | [12]; at 33.0 µM 94% | [12]; at 100.0 µM 98%
